Shiga toxin inh = inhibitors of Shiga toxin in Vero cells; AID 2315; inhibition, % at 38.7 µM; Vero cells, Shiga toxin protein synthesis inhibition reporter; 290,000 tested, 9.2% active; in the data active means inhibition mostly above about 28%, no sharp cut-off; inactive means mostly below about 43%; further: 0% is about no effect
Vaccinia Venus = inhibitors of vaccinia virus (Venus reporter); Vaccinia virus Venus reporter expression, fluorescence; Potency, µM (top dose mostly 36.5 µM), without a hit: at the highest dose activity change, negative = inhibition, usual class: inhibitors; 330,000 tested, 0.46% active; AID 720580; calls by dose curve; tested in A549 cells; further: potency means the concentration at half of the fitted maximal effect; on the % scale 0 is the no-effect control and ±100 the full control effect; nearly all actives have a fitted effect of over 30% in size
Lassa entry inh = Lassa virus entry inhibition | Lassa virus pseudotype entry inhibition, cell reporter | Potency, µM (doses to about 37.9 µM), for inactives: at the highest dose activity change, negative = inhibition, usual class: inhibitors | 300,000 tested, 1.2% active | AID 540256; calls by dose curve; tested in HEK293 cells; further: potency means the concentration at half of the fitted maximal effect; on the % scale 0 is the no-effect control and ±100 the full control effect; nearly all actives have a fitted effect of over 50% in size
Vaccinia mCherry = inhibitors of vaccinia virus infection (mCherry reporter signal). Vaccinia virus mCherry reporter infection, fluorescence. Potency, µM (series often up to 36.5 µM), without a hit: at the highest dose activity change, negative = inhibition, hits mostly inhibitors. 310,000 tested, 0.63% active. AID 720579; calls by dose curve; tested in A549 cells; further: potency means the concentration at half of the fitted maximal effect; on the % scale 0 is the no-effect control and ±100 the full control effect; nearly all actives have a fitted effect of over 35% in size
MARV entry inh = inhibitors of Marburg virus binding or cell entry; Marburg virus pseudotyped entry inhibition, cell reporter; Potency, µM (titrated, usually from 37.8 µM), for inactives: at the highest dose activity change, negative = inhibition, hits mostly inhibitors; 300,000 tested, 1.8% active; AID 540276; calls by dose curve; tested in HEK293 cells; further: potency means the concentration at half of the fitted maximal effect; on the % scale 0 is the no-effect control and ±100 the full control effect
CHX counter = counter-screen for Shiga toxin inhibitors: cycloheximide protein synthesis inhibition. cell reporter, cycloheximide protein synthesis inhibition counterscreen. max response, %. 300,000 tested, 12% active; in the data active means max response mostly above about 13%, no sharp cut-off; inactive means mostly below about 14%; further: read at 38.3 µM for the half of the compounds with a filed dose; 0% is about no effect
The depositor's hits bear a star; i = inactive; ? = inconclusive; . = no result shown; ! = not active in a repeat; [ ] = another dose, or the depositor's remark. The entries come from a sample that favours hits as a whole.

SMILES	Shiga toxin inh	Vaccinia Venus	Lassa entry inh	Vaccinia mCherry	MARV entry inh	CHX counter
O=C(Nc1ccc(NC(=O)c2cccs2)cn1)c1ccccc1	87*	.	.	.	.	60*
Cc1ccc(OCc2cc(C(=O)N3CCCCCCC3)no2)cc1C	38*	.	.	.	.	20*
Cc1ccc2nc(-c3cccc(NC(=O)CSc4ccc(Cl)cc4)c3)oc2c1	.	-20%	-1%[46.1 µM]	-13%	?	.
CC(C)N1C(=O)/C(=C/C=C/c2ccco2)C(=O)N(Cc2ccco2)C1=O	18	78%	?	21%	4µM*	15
Brc1ccsc1-c1csc(-c2ccncc2)n1	87*	.	.	.	.	43*
COc1ccc(OC)c(C2=NOC(C(=O)N3CCCc4ccccc43)C2)c1 (stereo not given)	84*	.	4%	.	17%	56*
COc1cccc(CNC(=O)c2c(OC)cc(=O)n3c2CCN(C(=O)c2cc(F)cc(F)c2)CC3)c1	.	0%	.	-10%	.	.
COCCNc1cc(C)nc2cc(-c3ccc(C)cc3)nn12	100	-9%	.	-5%	-14%[46.1 µM]	15*
COc1ccc(S(=O)(=O)N(CC(=O)NC(C)c2ccccc2)c2ccc(C)cc2)cc1OC (stereo not given)	.	-25%	?	-8%	.	.
CC(=O)Nc1cccc(-c2cnc(NC(C)=O)cn2)c1	.	-29%	.	?	.	.
COc1ccc(C)cc1NC(=O)Cn1c(=O)ccc2cc(S(=O)(=O)N3CCCC3)ccc21	.	0%	8%[46.1 µM]	-2%	.	.
NC(=O)c1ccccc1NC(=O)Nc1cccc(Cl)c1	45*	-18%	?	-17%	5%	21*
CC(=O)c1cccc(NC(=O)c2cc3ccccn3n2)c1	34	2%	.	0%	.	30*
Cc1ccc2c(c1)N(C(=O)N1CCC(C(=O)NCc3ccco3)CC1)CC(C)O2 (stereo not given)	.	-8%	17%[46.1 µM]	-11%	.	.
O=[N+]([O-])c1ccccc1NCCNc1ncc(C(F)(F)F)cc1Cl	121*	-25%	17%	.	1%	29*
CCC(C)NCC(=O)Nc1cc(S(=O)(=O)N(CC)c2ccccc2)ccc1Cl (stereo not given)	16	-28%	?	i	21µM*	3
Cc1ccnc(NC(=O)COc2ccccc2[N+](=O)[O-])c1	140*	.	.	.	.	40*
Cc1nc(-c2ccc(C(=O)Nc3cc(S(N)(=O)=O)ccc3C)cc2)cs1	56*	.	.	.	.	14*
Cc1ccc(O)c(N=Cc2sc3ccccc3c2Cl)c1	73*	-25%	17%	?	8%	45*
COc1ccccc1Nc1nc2nonc2[nH]c1=O	-4	-10%	?	-4%	?	11
Cc1ccc(N2C(=O)CC(SCC(=O)Nc3ccc(S(N)(=O)=O)cc3)C2=O)cc1 (stereo not given)	154*	1%	-14%	6%	13%[46.1 µM]	64*
O=C(Cc1ccccc1)NCC1COc2ccccc2O1 (stereo not given)	.	-12%	-2%	?	-26%	.
COc1ccc(Cc2nc3ccc(C(=O)NCC(C)(C)OC)cc3o2)cc1	96*	.	.	.	.	34*
CCOC(=O)c1ccc(-c2c(-c3ccc4c(c3)OCO4)noc2-c2ccsc2)cc1F	-3	-1%	.	i	.	-1
Cc1cc(C)cc(NC(=O)Nc2cc(S(=O)(=O)N(C)C)ccc2C)c1	11	-6%[7.34 µM]	13µM*	i[7.34 µM]	?	1
SMILES	Shiga toxin inh	Vaccinia Venus	Lassa entry inh	Vaccinia mCherry	MARV entry inh	CHX counter
COc1ccc(CC(=O)N2CCCc3ccccc32)cc1	99*	-4%	1%	-18%	-18%	54*
O=C(Nc1cccc2cccnc12)c1c(Cl)cc(Cl)cc1Cl	-4	.	.	.	.	17
CCOC(=O)c1cc2c(ccn2C)n1Cc1cc(C)ccc1C	10	.	1%	.	-18%	-3
Cc1ccccc1Nc1nc(N)nc(COC(=O)c2ccccc2)n1	79*	-11%	?	-18%	3%	82*
c1ccc(COc2cccc(CN3CCc4ccccc4C3)c2)cc1	105*	-7%	-1%[46.1 µM]	-8%	15%[46.1 µM]	41*
CCOc1ccc(C2C(C(=O)Nc3ccc(OC)cc3)=C(C)Nc3nc(CCCO)nn32)cc1 (stereo not given)	.	4%	?	-6%	.	.
Cc1ccccc1C(=O)OCC(=O)N(C)c1ccccc1	31	-5%	8%[46.1 µM]	-16%	11%[46.1 µM]	24*
COc1ccc(C(=O)N[C@H](C(=O)Nc2nc3ccccc3[nH]2)C(C)C)cc1	76*	?	?	?	?	37*
O=C(Nc1cccc(C(F)(F)F)c1)c1c(O)c2ccccc2[nH]c1=O	25	.	.	.	.	-6
Cc1ccc2nc(SC(C)C(=O)N3CCCC3)[nH]c2c1 (stereo not given)	57*	-7%	1%	-18%	7%	25*
COc1ccccc1C(=O)Cc1ccccc1	.	6%	21%	i	22%	.
Cc1cccc(-c2nc(N)nc(N)n2)c1	48	-5%[7.34 µM]	0%	-1%[7.34 µM]	5%[46.1 µM]	34*
COc1ccc(NC(=O)O/N=C/c2ccccc2Cl)cc1	72*	.	.	.	.	30*
O=c1[nH]c(CCl)nc2cc(-c3ccc(F)cc3)sc12	56	-1%	?	-14%	?	11
C=CCN1C(=O)C(Cc2ccc(OC)cc2)S/C1=N/N=C/c1ccco1 (stereo not given)	-4	.	-26%	.	0%	7
Cc1cccc(NC(=O)c2ccc3c(c2)OCCO3)n1	50*	-15%	?	-7%	?	45*
CCCCN(CC)C(=O)Cn1c(=O)n(-c2ccc(OCC)cc2)c(=O)c2c3c(sc21)CCC3	.	-9%	9%[46.1 µM]	-16%	-16%[46.1 µM]	.
Cc1cc(C)cc(NC(=O)C2CC3CCC2C3)c1 (stereo not given)	-5	.	.	.	.	1
O=C1c2ccccc2-c2onc3ccc(N4CCCC4)c1c23	11	.	.	.	.	-6
CCCCc1nn2c(=O)cc(COC(=O)c3ccc(NC(=O)C4CCCCC4)cc3)nc2s1	.	-1%	7%[46.1 µM]	-9%	.	.
CCN(CC(=O)Nc1ccc(OC)cc1)C(=O)Cc1cccs1	.	-1%	6%	-2%	-2%[46.1 µM]	.
COc1cccc(/C=N/NC(N)=S)c1OCc1ccccc1Cl	-9	?	12%	?	?	-4
COc1ccc(/C=C/C(=O)c2ccccc2O)cc1	106*	-15%	2%	?	?	65*
Cc1ccc2nc(NC(=O)C3CC(=O)N(Cc4ccco4)C3)sc2c1 (stereo not given)	25	-21%	25%[46.1 µM]	i	10%[46.1 µM]	19*
c1ccc(-n2ncc3c(NCc4ccco4)ncnc32)cc1	85*	?	?	?	?	53*
O=C1C[C@H](NCc2ccc3c(c2)OCO3)C(=O)N1Cc1ccc2c(c1)OCO2	.	.	.	.	26%	.
CCOC(=O)c1ccc(NS(=O)(=O)c2cn(C)c(C)n2)cc1	.	-2%	-15%[46.1 µM]	-8%	.	.

Compound activity (PubChem)
